Legend:
Assay in all cases: PBM binding z-score (relative to random genomic background probes); higher = stronger binding; sequences stand for … in GC…GCGATTGACAGCGTAGAATGAAGG
[1] = system: PPARg:RXRa DBDmut IVT, anti-RXR (DBD mutation: RXRa K156A/R161A, NR concentration 270 nM, RXRa partner concentration 90 nM)
Method in brief: (§1)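 Each nuclear receptor dimer, without ligand, was incubated for 1 h on custom Agilent 4×180K protein-binding microarrays. Binding was detected with antibodies against each partner (one per run), and scanned fluorescence was regression-normalized. The binding z-scores are referenced to random human genomic background probes.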

[2] = system: PPARg:RXRa IVT, anti-PPARg (NR concentration 270 nM, RXRa partner concentration 90 nM)
Method in brief: as §1

[3] = system: PPARg DBDmut:RXRa IVT, anti-PPARg (DBD mutation: PPARg1 K132A/R137A, NR concentration 270 nM, RXRa partner concentration 90 nM)
Method in brief: as §1

[4] = system: PPARg DBDmut IVT, anti-PPARg (DBD mutation: PPARg1 K132A/R137A, NR concentration 270 nM)
Method in brief: as §1

[5] = system: PPARg homodimer (NR concentration 180 nM)
Method in brief: as §1

[6] = system: PXR:RXRa (NR concentration 270 nM, RXRa partner concentration 90 nM)
Method in brief: as §1

[7] = system: PXR homodimer (NR concentration 270 nM)
Method in brief: as §1

[8] = system: RARa:RXR (NR concentration 270 nM, RXRa partner concentration 90 nM)
Method in brief: as §1

[9] = system: RARa homodimer (NR concentration 270 nM)
Method in brief: as §1

[10] = system: RARb:RXRa (NR concentration 270 nM, RXRa partner concentration 90 nM)
Method in brief: as §1

[11] = system: RARb homodimer (NR concentration 270 nM)
Method in brief: as §1

[12] = system: RARg:RXRa (NR concentration 270 nM, RXRa partner concentration 90 nM)
Method in brief: as §1

[13] = system: RARg homodimer (NR concentration 270 nM)
Method in brief: as §1

[14] = system: RXRa DBDmut IVT, anti-RXR (DBD mutation: RXRa K156A/R161A, NR concentration 90 nM)
Method in brief: as §1

[15] = system: RXRa homodimer (NR concentration 180 nM)
Method in brief: as §1

[16] = system: THRa:RXRa (NR concentration 90 nM, RXRa partner concentration 90 nM)
Method in brief: as §1

[17] = system: THRa homodimer (NR concentration 90 nM)
Method in brief: as §1

[18] = system: VDR:RXRa (NR concentration 270 nM, RXRa partner concentration 90 nM)
Method in brief: as §1

[19] = system: VDR homodimer (NR concentration 270 nM)
Method in brief: as §1

Sequence	PBM binding z-score [1]	PBM binding z-score [2]	PBM binding z-score [3]	PBM binding z-score [4]	PBM binding z-score [5]	PBM binding z-score [6]	PBM binding z-score [7]	PBM binding z-score [8]	PBM binding z-score [9]	PBM binding z-score [10]	PBM binding z-score [11]	PBM binding z-score [12]	PBM binding z-score [13]	PBM binding z-score [14]	PBM binding z-score [15]	PBM binding z-score [16]	PBM binding z-score [17]	PBM binding z-score [18]	PBM binding z-score [19]
TAGCCTAGGTCATGCGGGCCAGTAAAGTGTCGGC	1.41	2.75	0.246	-0.0156	0.811	1.51	-0.33	2.44	-0.385	3.78	2.88	3.9	4.1	1.04	2.94	2.98	0.78	2.75	0.405
TCTGGTAGGTCAGTTGGTCAGCTAACGAGCTGCC	3.49	4.52	-0.0249	-0.0633	1.33	0.675	-0.287	0.778	0.532	3.62	2.92	3.09	3.99	0.902	1.37	0.644	0.0551	0.483	0.292
CGTTACGGGTCACGAGGTTATAGCACGACGAGCG	4.5	5.57	1.39	0.539	1.92	4.65	0.178	5.93	0.803	4.56	3.99	6.32	5.62	2.01	7.51	3.95	1.09	–	1.96
AGAACGAGGGCAATGAGTTGAAAGCACGGGTGGC	3.01	2.76	0.626	-0.78	0.52	1.67	5.02	0.551	-0.34	2.03	1.14	1.26	1.51	2.17	1.07	1.22	-0.343	5.39	3
CCGTACGGGTCACTCCAGGTTATAGCATCGGAGT	1.15	2.49	-0.309	-1.04	1.42	5.22	0.156	3.89	-0.104	3.64	3.26	4.74	4.74	1.62	5.04	5.05	0.303	4.39	1.37
TGAATGGGGTTATAAGATCAGGGAACGTTGCAAA	2.58	2.71	2.28	1.59	2.39	2.25	1.48	3.06	2.01	1.69	1.49	2.3	0.965	1.6	3.95	2.45	1	2.58	1.23
CCTACTGGGCCACGAGAGGTCATTGATTCAGTGA	6.03	5.58	-0.253	-0.977	3.46	5.52	2.52	5.15	1.39	3.27	3.75	3.95	3.64	0.702	4.15	4	1.33	–	3.47
CAAACTAAGTCAAGAGGTCAAAGTCCGCTTCCCG	2.44	3.45	0.624	0.834	4.63	5.85	2.97	6.57	2	4.35	4.49	5.8	4.46	2.11	6.2	3.92	1.7	5.15	4.04
CGTCCAAGGTCAATGCTAGGTCAGTAAAAGCATT	3.36	4.08	0.0708	-0.363	5.6	4.82	1.32	6.12	1.53	5.32	4.89	7.54	6.94	3.31	5.24	4.28	2.63	4.76	2.92
TCTTGTAGATCAACAGGAGGTTAACAAAGATCGA	1.52	1.09	0.689	0.664	0.353	1.08	0.0367	1.36	-0.353	0.717	0.875	1.22	0.542	0.267	1.3	1.22	0.0101	0.812	-0.33
TCGAGTAGGTTAGTCGCGGCATTCAGCCAACATA	1.72	0.971	-0.971	-1.42	-0.911	-0.398	-0.771	-0.208	-0.937	-0.138	-0.376	-0.336	-0.495	-0.209	-0.0361	-0.287	-1.14	-0.415	-0.682
TTACCAAGGTGAGCTGATGTCGTTGATCCAACTC	1.17	1.55	-0.517	0.259	-0.264	0.24	-0.552	0.2	-0.759	0.933	0.273	0.225	0.147	-0.369	0.239	1.48	0.0669	-0.0183	-0.492
TCGAGTAGGTTGGGGGCATTCAGAATGGCGTCGA	1.25	2.38	3.04	5.62	0.737	2.82	1.75	1.98	0.0369	1.6	1.42	1.32	0.732	1.74	1.57	2.11	1.52	2.65	3.27
TAATATAGGTAAACAGGTGAAAGTCCGTAAGTTA	6.47	6.56	2.22	1.8	2.01	0.69	0.586	1.12	1.5	0.768	0.737	0.857	0.756	0.169	1.26	0.862	0.313	1.19	0.444
AGAACGAGGGCACGCAGAGTTGATAGCAGAGTAG	4.1	4.09	0.653	0.16	0.313	1.55	0.0867	1.22	-0.379	2.92	1.68	2.85	2.58	2.14	1.73	1.94	0.33	2.02	1.86
CCAACTGGGCCACGAAAGGTCATTGATTCAGTGA	5.74	5.79	-0.114	-0.318	3.56	5.23	1.31	5.31	1.12	4.02	4.65	4.7	4.65	0.781	5.13	3.69	0.917	4.26	2.32
CAAACTAGGTCCAAGGTCAAAGTCGAGCCAACCA	2.64	4.91	0.406	0.226	1.83	3.7	1.57	3.71	1.6	3.51	3.79	3.98	3.24	2.47	4.04	3.64	2.62	4.04	3.42
CAAACTAGGTCAAAGAGGTCAAAGTCCGTGCGTA	8.36	8.45	2.17	1.31	5.02	6.37	10.5	6.42	2.57	4.77	5.27	6.66	6.81	3.24	7.15	4.4	2.33	7.75	6.65
GCTGCTGGGTCAACTGATGGTCAGCTAAAGCTCG	3.67	3.45	0.524	-0.337	1.55	1.94	-0.46	2.61	-0.59	3.98	3.36	5.04	4.22	1.22	3.13	2.41	0.228	–	-0.125
GATACAGGGTCAGCTAGAGGCCATAGTATGGAAA	0.981	2.33	0.47	-0.0794	2.26	3.96	0.241	4.62	0.222	4.15	3.52	6.77	4.83	1.57	3.96	3.29	0.486	–	1.33
AGAACGAGGGCAATGAATTGATAGCACGGGTGGC	3.39	2.58	0.112	-0.0881	-0.139	0.372	0.123	0.568	0.175	2.01	0.905	1.08	1.27	1.34	0.98	0.765	-0.323	–	0.621
TAGCCTAGGTCATTTAGGGGCCAGTATAGAAAGC	1.79	2.38	0.515	-0.286	1.87	2.34	-0.166	3.45	-0.429	3.6	3.12	5.9	4.36	1.98	2.63	3.47	0.467	–	1.63
CCTACTGGGCTATTCAGAGGTCATTGATCATATG	2.84	2.73	0.261	0.0805	2.7	4.9	2.27	4.54	0.714	2.79	3.63	3.55	2.52	1.07	3.56	3.16	1.28	–	3.02
TCGAGTAGGTTAGGGACATTCAGAATGGCGTCGA	1.85	1.17	-0.378	-1.4	0.27	-0.0606	-0.414	0.186	-0.0818	0.661	0.458	0.15	0.37	0.229	0.221	2	0.953	–	0.358
AACGAAAGGTCGAGGTGAGTATAGAGAAAGGGAA	0.47	2.34	0.731	0.177	1.1	2.6	0.272	3.51	0.313	4.23	2.86	4.68	4.73	0.969	5.03	2.96	0.451	–	0.21
TGTCTAAGTTCAAAGGTAACGTAAGTATCCACAC	-0.293	1.97	0.709	1.14	1.56	5.3	3.65	4.93	0.919	3.93	2.69	4.48	3.63	4.28	5.62	3.44	0.485	–	3.83
ACCGACAGGTGAGTGAAGGTAACTCAGCTGGACG	0.224	0.64	0.0319	-0.41	-0.391	-0.571	-0.481	-0.0449	-0.642	0.605	-0.286	0.0773	0.407	-0.459	0.0984	1.56	-0.918	–	-1
TCTGCTAGGTCCACGATGGTCAGCTAATCTGCTA	0.568	-0.114	-0.95	-0.628	-0.907	-0.483	-1.23	-0.477	-1.27	0.204	-0.207	-0.213	-0.0544	0.651	-0.333	-0.32	-0.873	–	-0.326
TTACCTAGGTGAGCTGAGGTCGTTGATCCAACTC	3.01	3.01	-0.362	0.266	0.32	3.55	0.214	1.94	-1.28	0.93	1.32	0.757	0.325	0.055	1.01	4.18	2.11	–	1.73
AGAATTAGGTTATTAAGATCAGGGAATTGCGGTC	6.63	5.44	1.55	1.27	1.3	0.5	0.468	0.229	1.73	0.932	0.844	0.403	0.569	0.599	0.275	0.913	0.502	–	0.494

From the supplement of paper PMC6555819
